{"source": "ChEMBL document CHEMBL4513146", "about": "“CO-ADD screening of Karazin Kharkiv National University (Ukraine) compounds”", "note": "Measured potencies and affinities stand elsewhere.", "data": [{"tested_on": "Staphylococcus aureus", "settings": "Concentration 32 ug.mL-1;; ASSAY_TEST Inhibition of Bacterial Growth; detection method Absorption (OD600); MEDIA CAMHB; plate type 384well; NBS; CORNING #3640; time 18 hr", "units": {"Inhibition": "%"}, "values": [{"compound": "O=c1c2nn(Cc3cccc(F)c3)c(=O)n2ccn1-c1ccccc1", "Inhibition": -1.92}, {"compound": "Cc1ccc(-c2cc3c4nnc(CCC(=O)N5CCN(c6ccccc6F)CC5)n4ccn3n2)cc1C", "Inhibition": -1.08}, {"compound": "COc1cccc(Oc2nccn3c(=O)n(CC(=O)Nc4ccc(Br)cc4F)nc23)c1", "Inhibition": 14.87}, {"compound": "CCOC(=O)c1ccccc1NC(=O)Cn1nc2ccc(Sc3ccc(C)cc3)nn2c1=O", "Inhibition": 14.05}, {"compound": "CCc1ccccc1Sc1nccn2c(=O)n(CC(=O)Nc3cccc(Br)c3)nc12", "Inhibition": 8.83}, {"compound": "O=c1n(Cc2cccc(C(F)(F)F)c2)nc2c(S(=O)(=O)N3CCCCC3)cccn12", "Inhibition": 4.93}, {"compound": "COc1ccc(CNC(=O)CSc2nnc3c4cc(-c5ccc(C)cc5)nn4ccn23)cc1OC", "Inhibition": 5.65}, {"compound": "O=C(CSc1nnc2c(=O)n(-c3ccc(F)cc3)ccn12)N1CCN(c2ccccc2F)CC1", "Inhibition": 14.78}, {"compound": "CC(C)c1nnc2c(SCC(=O)Nc3ccccc3C(F)(F)F)nc3ccccc3n12", "Inhibition": 6.66}, {"compound": "Cc1ccc(N(Cc2ccccc2)S(=O)(=O)c2ccc3nncn3c2)cc1F", "Inhibition": -5.44}, {"compound": "Cc1ccc(NC(=O)Cn2nc3ccc(SC(C)(C)C)nn3c2=O)cc1Cl", "Inhibition": 3.27}, {"compound": "COc1ccc(C(=O)CSc2nnc3c(=O)n(-c4ccc(F)cc4)ccn23)cc1OC", "Inhibition": 16.25}, {"compound": "Cc1cc(C)c(NC(=O)Cn2nc3c(N4CCN(c5ccccc5)CC4)nccn3c2=O)c(C)c1", "Inhibition": 13.62}, {"compound": "Cc1ccc(-n2ccn3c(SCC(=O)N4CCN(c5ccc(F)cc5)CC4)nnc3c2=O)cc1C", "Inhibition": 15.71}, {"compound": "Cc1ccccc1Oc1nccn2c(=O)n(CC(=O)Nc3ccccc3C(F)(F)F)nc12", "Inhibition": 10.19}, {"compound": "O=C(CCc1nnc2c3cc(-c4ccccc4)nn3ccn12)N1CCN(C(=O)c2ccco2)CC1", "Inhibition": 7.4}, {"compound": "Cc1nnc2ccc(S(=O)(=O)N(Cc3ccccc3)c3ccc(Cl)cc3)cn12", "Inhibition": 1.7}, {"compound": "COc1ccc(-c2cc3c4nn(CC(=O)Nc5cccc(C(C)=O)c5)c(=O)n4ccn3n2)cc1", "Inhibition": -6.93}, {"compound": "COc1cc(OC)c(NC(=O)Cn2nc3c(Sc4cccc(C)c4)nccn3c2=O)cc1Cl", "Inhibition": 10.36}, {"compound": "CCOc1ccc(-n2ccn3c(SCC(=O)NCc4cccc(OC)c4OC)nnc3c2=O)cc1", "Inhibition": 12.04}, {"compound": "Cc1nnc2c(=S)[nH]c3ccccc3n12", "Inhibition": 19.6}, {"compound": "COc1ccc(NC(=O)Cn2nc3c4cc(-c5ccc(OC)cc5)nn4ccn3c2=O)cc1", "Inhibition": 8.44}, {"compound": "CCCCn1c(=O)c2sccc2n2c(=O)n(CC(=O)NC(C)CC)nc12", "note": "(centres undefined)", "Inhibition": -5.96}, {"compound": "Cc1ccc(-n2ccn3c(SC(C)C(=O)Nc4ccc5c(c4)OCCO5)nnc3c2=O)cc1C", "note": "(centres undefined)", "Inhibition": 12.06}, {"compound": "Cc1ccc(Cl)cc1NC(=O)Cn1nc2c(N3CCOCC3)nc3ccccc3n2c1=O", "Inhibition": -1.67}, {"compound": "Cc1ccc(NC(=O)Cn2nc3ccc(SC4CCCCC4)nn3c2=O)c(Cl)c1", "Inhibition": -1.24}, {"compound": "Cc1cccc(NC(=O)Cn2nc3ccc(-c4ccc(C)c(C)c4)nn3c2=O)c1", "Inhibition": -13.22}, {"compound": "CC1CCN(C(=O)Cn2nc3n(Cc4cccs4)c(=O)c4sccc4n3c2=O)CC1", "Inhibition": 3.66}, {"compound": "Cc1ccc(Cl)cc1N1CCN(C(=O)CCc2nnc3c4cc(-c5ccccc5)nn4ccn23)CC1", "Inhibition": 1.17}, {"compound": "COc1ccc(Cn2nc3ccc(-c4ccccc4)nn3c2=O)cc1F", "Inhibition": 20.86}, {"compound": "N#Cc1cccc(NC(=O)CSc2nnc3c4cc(-c5ccc(F)cc5)nn4ccn23)c1", "Inhibition": 11.69}, {"compound": "Cc1ccccc1Nc1cc(C)n2c(=O)n(CCOc3ccc(F)cc3)nc2n1", "Inhibition": 13.1}, {"compound": "Cc1cc2nn(CC(=O)Nc3ccc(F)cc3Cl)c(=O)n2c(Nc2ccccc2C)n1", "Inhibition": -3.09}, {"compound": "O=C(Cn1nc2c3c4c(sc3ncn2c1=O)CCCC4)N1CCc2ccccc2C1", "Inhibition": 0.97}, {"compound": "O=C(CSc1nnc2c(=O)n(-c3ccc(F)c(F)c3)ccn12)c1c[nH]c2ccccc12", "Inhibition": 13.28}, {"compound": "COc1ccccc1-n1ccn2c(SCC#N)nnc2c1=O", "Inhibition": 15.53}, {"compound": "COc1ccc(-c2cc3c4nnc(SCC(=O)Nc5ccc(C)c(F)c5)n4ccn3n2)cc1", "Inhibition": 0.86}, {"compound": "O=C(NCc1ccccc1)c1ccc2nn(CC(=O)N3CCN(c4ccccc4F)CC3)c(=O)n2c1", "Inhibition": 3.54}, {"compound": "O=c1c2nnc(SCc3ccccc3)n2ccn1-c1ccc(Br)cc1", "Inhibition": 12.69}]}]}
